# According to PubChem BioAssay (NCATS):
# Records with an inconclusive call do not appear. Entries that show only a call come without a potency. Calls of active or inactive are those of the source. Unless noted, the call rests on the fitted dose curve; in most records, active means well fitted curve in the direction sought with a large enough effect; inconclusive means small, poorly fitted or top-dose-only effect, or another doubt; inactive means no such curve, though single readings can be large; an effect the other way counts as inactive or inconclusive.
# Legend:
# [1] = NS1 protein of Zika virus - qHTS assay to identify small molecule inhibitors in human HEK 293 cells (AID 1347053); further: series mostly up to about 46 µM; nearly all actives have a fitted effect of over 55% in size
# How it was run: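 HEK 293; 20 h pre-culture, 37 C/5% CO2; cpd 1 h pre-infection; ZIKV MR766, MOI = 0.5, 24 h, 37 C; TR-FRET NS1 readout (two anti-NS1 Abs); norm. to no-virus vs infected.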
# [2] = biological target: T1, Tyrosine-protein phosphatase non-receptor type substrate 1 (Homo sapiens) + Leukocyte surface antigen CD47 (Homo sapiens) (UniProt P78324+Q08722); experiment: CD47-SIRPalpha protein protein interaction - LANCE assay qHTS validation (AID 1347057; active means well fitted curve in the direction sought with a large enough effect in the signal ratio, with a control signal flat, not every such curve was filed as active; the % refers to the signal ratio; further: series mostly up to about 38 µM)
# T1 sequence (P78324 whole entry, looked up): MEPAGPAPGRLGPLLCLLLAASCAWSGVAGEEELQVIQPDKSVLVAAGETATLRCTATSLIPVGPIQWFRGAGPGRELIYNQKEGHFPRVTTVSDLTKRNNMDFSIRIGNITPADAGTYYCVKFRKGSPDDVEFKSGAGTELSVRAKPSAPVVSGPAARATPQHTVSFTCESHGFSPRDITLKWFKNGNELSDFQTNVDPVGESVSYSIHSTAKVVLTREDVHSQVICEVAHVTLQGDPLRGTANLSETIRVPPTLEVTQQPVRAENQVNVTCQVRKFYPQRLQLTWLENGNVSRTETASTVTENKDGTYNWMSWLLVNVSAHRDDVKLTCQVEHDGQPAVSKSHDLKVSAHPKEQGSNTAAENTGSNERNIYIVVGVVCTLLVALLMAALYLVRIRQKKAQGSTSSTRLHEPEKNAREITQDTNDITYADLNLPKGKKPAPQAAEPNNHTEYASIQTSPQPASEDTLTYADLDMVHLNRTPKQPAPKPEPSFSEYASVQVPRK
# T1 sequence (Q08722 whole entry, looked up): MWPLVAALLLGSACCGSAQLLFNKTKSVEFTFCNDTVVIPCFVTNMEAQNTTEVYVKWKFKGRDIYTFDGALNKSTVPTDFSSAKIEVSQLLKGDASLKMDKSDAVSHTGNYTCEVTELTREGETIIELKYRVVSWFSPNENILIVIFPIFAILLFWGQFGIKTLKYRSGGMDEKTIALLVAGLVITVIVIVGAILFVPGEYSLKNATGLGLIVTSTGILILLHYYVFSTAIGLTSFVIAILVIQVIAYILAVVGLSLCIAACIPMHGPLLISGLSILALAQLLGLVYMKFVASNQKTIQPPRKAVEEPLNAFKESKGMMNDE
# How it was run: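 First, His-tagged CD47 and Eu-labelled anti-His antibody met the compound for 30 min; next, site-specifically biotinylated SIRPalpha was added for 30 min; finally streptavidin-APC was added before reading the TR-FRET ratio.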
# [3] = biological target: T1, Tyrosine-protein phosphatase non-receptor type substrate 1 (Homo sapiens) + Leukocyte surface antigen CD47 (Homo sapiens); experiment: CD47-SIRPalpha protein protein interaction - HTRF assay qHTS validation (AID 1347058; active means well fitted curve in the direction sought with a large enough effect in the signal ratio, not every such curve was filed as active; the % refers to the signal ratio;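 further: recombinant soluble extracellular CD47 with His tag and biotinylated SIRPalpha domains; series mostly up to about 38 µM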)
# How it was run: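 TR-FRET read (Ch1/Ch2 ratio) of soluble extracellular CD47 and Avi-biotinylated SIRPalpha domains in PBS pH 7.4 with 0.05% IGEPAL; 7-point compound titration. Sequential 30 min room-temperature steps; non-biotinylated SIRPalpha as control inhibitor.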
# [4] = biological target: T1, Tyrosine-protein phosphatase non-receptor type substrate 1 (Homo sapiens) + Leukocyte surface antigen CD47 (Homo sapiens); experiment: CD47-SIRPalpha protein protein interaction - Alpha assay qHTS validation (AID 1347059);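 further: bead proximity luminescence from CD47 binding SIRPalpha after compound preincubation with SIRPalpha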
# How it was run: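 Biotinylated Avi-tagged SIRPalpha (25 nM) preincubated 30 min with compound, then His-tagged CD47 (12.5 nM) added 30 min; AlphaScreen with Ni-NTA acceptor and streptavidin donor beads. PBS pH 7.4, 0.05% IGEPAL, room temperature; 7-point titrations.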
# [5] = qHTS of pediatric cancer cell lines to identify multiple opportunities for drug repurposing: Primary screen for TC32 cells (AID 1347089); further: nearly all actives have a fitted effect of over 60% in size; further: potency means the concentration at half of the fitted maximal effect
# How it was run: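 Luminescent CellTiter-Glo read-out of metabolically active TC32 cells after 48 h compound exposure. Primary: MIPE 11-point, 0.78 nM–46 µM; NPC 8-point, 0.59 nM–46 µM. Confirmatory: 11-point dilutions.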
# [6] = qHTS of pediatric cancer cell lines to identify multiple opportunities for drug repurposing: Primary screen for DAOY cells (AID 1347090); further: series mostly up to about 46 µM; nearly all actives have a fitted effect of over 55% in size
# How it was run: (§1)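 Viability measured as metabolically active cells via CellTiter-Glo luminescence following 48 hours of compound exposure, 11-point dilutions in confirmatory testing. 500-1,000 cells/well plated 5 hours before dosing; controls were DMSO and 2.3 µM bortezomib.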
# [7] = qHTS of pediatric cancer cell lines to identify multiple opportunities for drug repurposing: Primary screen for SJ-GBM2 cells (AID 1347091); further: potency means the concentration at half of the fitted maximal effect
# How it was run: as §1
# [8] = qHTS of pediatric cancer cell lines to identify multiple opportunities for drug repurposing: Primary screen for A673 cells (AID 1347092); further: nearly all actives have a fitted effect of over 45% in size; further: potency means the concentration at half of the fitted maximal effect
# How it was run: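 A673 cells (500-1,000 cells/well in growth media) were pre-incubated 5 h at 37 degrees C, then exposed to compounds for 48 h. Viability was read as CellTiter-Glo luminescence; concentration-response curves came directly from the primary screen.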
# [9] = qHTS of pediatric cancer cell lines to identify multiple opportunities for drug repurposing: Primary screen for SK-N-MC cells (AID 1347093); further: potency means the concentration at half of the fitted maximal effect
# How it was run: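 Metabolically active cells were quantified by ATP-dependent luminescence (CellTiter-Glo, 15 min at room temperature) following 48 h treatment. Cells had been plated at 500-1,000 per well and settled for 5 h beforehand.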
SMILES,Potency [1],outcome [2],outcome [3],outcome [4],Potency [5],Potency [6],Potency [7],Potency [8],Potency [9]
O=C1NC(=O)[C@@]2(CCOc3ccc(F)cc32)N1,inactive,inactive,inactive,inactive,inactive,inactive,inactive,inactive,inactive
OCC(O)CN1CCN(c2ccccc2)CC1 (stereo not drawn),inactive,–,–,–,inactive,inactive,inactive,inactive,inactive
Cc1ccc2nc(N)[nH]c(=O)c2c1Sc1ccncc1,inactive,–,–,–,8.36 µM (active),–,–,–,0.944 µM (active)
CN1CCOC(c2ccccc2)c2ccccc2C1 (stereo not drawn),inactive,–,–,–,inactive,–,inactive,inactive,inactive
O=C1O[C@H](CO)[C@@H](O)[C@H](O)[C@H]1O,inactive,–,–,–,inactive,–,inactive,inactive,inactive
O=C(O)c1ccccc1-c1ccc(C(F)(F)F)cc1,inactive,–,–,–,inactive,inactive,–,inactive,inactive
C[C@H](N)[C@H](O)c1cccc(O)c1,inactive,–,–,–,inactive,inactive,–,inactive,inactive
NC(=O)NC(=O)Cc1ccccc1,inactive,–,–,–,inactive,inactive,inactive,inactive,inactive
Cc1cc2nc3c(=O)[nH]c(=O)nc-3n(C[C@H](O)[C@H](O)[C@H](O)CO)c2cc1C,inactive,–,–,–,inactive,–,inactive,inactive,inactive
CO/N=C(\C(=O)N[C@@H]1C(=O)N2C(C(=O)O)=C(CSc3nc(=O)c(O)nn3C)CS[C@H]12)c1csc(N)n1,inactive,–,–,–,inactive,–,–,inactive,inactive
O=Cc1ccccc1C=O,inactive,–,–,–,–,inactive,inactive,inactive,inactive
CCOC(CN1CCN(CC(C)C(=O)c2ccccc2)CC1)c1ccccc1 (stereo not drawn),inactive,–,–,–,inactive,inactive,inactive,inactive,inactive
CC/C=C(\C(=O)N[C@@H]1C(=O)N2C(C(=O)OCOC(=O)C(C)(C)C)=C(COC(N)=O)CS[C@H]12)c1csc(N)n1,inactive,–,–,–,inactive,inactive,inactive,inactive,inactive
CCCCN(CCCC)CCCOC(=O)c1ccc(N)cc1,inactive,–,–,–,inactive,–,–,inactive,inactive
CC[C@@]1(c2ccccc2)NC(=O)N(C)C1=O,inactive,–,–,–,–,inactive,inactive,inactive,inactive
NC(CSCC(=O)O)C(=O)O (stereo not drawn),inactive,–,–,–,inactive,inactive,–,inactive,inactive
CCN(CC)CCNC(C(=O)OCCC(C)C)c1ccccc1 (stereo not drawn),inactive,–,–,–,inactive,inactive,inactive,inactive,inactive
CCN(CC)CCNC(=O)c1c(C)[nH]c(/C=C2\C(=O)Nc3ccc(F)cc32)c1C,–,–,–,–,8.36 µM (active),–,11.9 µM (active),10.6 µM (active),2.37 µM (active)

SMILES,Potency [1],outcome [2],outcome [3],outcome [4],Potency [5],Potency [6],Potency [7],Potency [8],Potency [9]
C[C@]12CC[C@@H]3c4ccc(O)cc4CC[C@H]3[C@@H]1CC[C@@H]2OC(=O)CCC1CCCC1,inactive,–,–,–,inactive,–,–,inactive,inactive
NC(=O)N/N=C/c1ccc([N+](=O)[O-])o1,inactive,–,–,–,inactive,–,inactive,48.6 µM (active),inactive
CC[N+](CC)(CC)CCOc1ccc(/C=C/c2ccccc2)cc1,inactive,–,–,–,21 µM (active),–,–,2.66 µM (active),5.96 µM (active)
Cn1c(=O)c2c(ncn2CC2OCCO2)n(C)c1=O,inactive,–,–,–,inactive,inactive,inactive,inactive,inactive
CN1[C@@H]2CC[C@H]1CC(OC(=O)C(O)c1ccccc1)C2 (stereo partly drawn),inactive,–,–,–,inactive,inactive,inactive,inactive,inactive
NCCNCCNCCN,inactive,–,–,–,inactive,–,inactive,inactive,inactive
CC(COc1ccccc1)NC(C)C(O)c1ccc(O)cc1 (stereo not drawn),inactive,–,–,–,inactive,inactive,inactive,inactive,inactive
CCCOC(=O)c1ccccc1,inactive,–,–,–,–,inactive,inactive,inactive,inactive
CC(O)COc1ccccc1 (stereo not drawn),inactive,–,–,–,inactive,–,inactive,inactive,–
CCC(=O)Nc1ccc(O)cc1,inactive,–,–,–,inactive,inactive,inactive,inactive,inactive
O=c1cc(CO)occ1O,inactive,–,–,–,inactive,–,inactive,inactive,inactive
O=c1cc[nH]c(=O)[nH]1,inactive,–,–,–,inactive,inactive,inactive,inactive,inactive
CC(=O)Nc1ccc(/C=N/NC(N)=S)cc1,inactive,–,–,–,inactive,inactive,inactive,inactive,inactive
C[C@H]1O[C@H](O[C@H]2[C@H](O)[C@@H](O)[C@@H](O[C@H]3[C@H](O)[C@@H](O)[C@H](O)O[C@@H]3CO)O[C@@H]2CO)[C@H](O)[C@@H](O)[C@@H]1N[C@H]1C=C(CO)[C@@H](O)[C@H](O)[C@H]1O,inactive,–,–,–,inactive,inactive,inactive,inactive,inactive
CC1=C(C/C=C(\C)CCC[C@H](C)CCC[C@H](C)CCCC(C)C)C(=O)c2ccccc2C1=O,inactive,–,–,–,–,–,inactive,inactive,inactive
CN1[C@@H]2CC(OC(=O)[C@H](CO)c3ccccc3)C[C@H]1[C@@H]1O[C@@H]12 (stereo partly drawn),inactive,–,–,–,inactive,–,inactive,inactive,inactive
O=C(O)Cc1sc(-c2ccccc2)nc1-c1ccc(Cl)cc1,inactive,–,–,–,inactive,–,inactive,inactive,inactive
O=C(O)c1ccccn1,inactive,–,–,–,inactive,inactive,inactive,inactive,inactive
